{"source": "PubChem BioAssay AID1159580", "about": "(chemical genetic matrix, 2015)", "assay": "chemical genetic growth profiling, strain panel (AID 1159580);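 note: tested at 20 µM; growth read once vehicle control cultures reached saturation at 30 °C; 1 = growth at the plate median or of vehicle wells; lower values mean less growth of the strain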", "details": "growth OD", "note": "Screen size: about 5,500 compounds; about 2,000 (36%) were called active. Another 18% or so got no clear call; they are omitted. The list shows a part of the results. Unmarked numbers belong to inactive results. Cut-off read from the data, not from the text of the source: active = normalized growth mostly below about 0.91 (no sharp cut-off); inconclusive = no clear call, values can overlap the other calls; inactive = mostly above about 0.92."}
{"smiles": "ClC1=C(Cl)C2(Cl)C3C(Cl)C=CC3C1(Cl)C2(Cl)Cl", "note": "(configuration not stated)", "values": [{"measurement": "normalized growth", "setting": "S. cerevisiae deletion strains, locus YJR075W, strain HOC1, hits give low values", "result": 1}, {"measurement": "normalized growth", "setting": "S. cerevisiae deletion strains, locus YKL009W, strain mrt4, hits give low values", "result": 0.957}, {"measurement": "normalized growth", "setting": "S. cerevisiae deletion strains, locus YKL068W, hits give low values", "result": 1}, {"measurement": "normalized growth", "setting": "S. cerevisiae deletion strains, locus YKL085W, strain MDH1 (second series), hits give low values", "result": 0.996}, {"measurement": "normalized growth", "setting": "S. cerevisiae deletion strains, locus YKL085W, strain MDH1, hits give low values", "result": 0.996}, {"measurement": "normalized growth", "setting": "S. cerevisiae deletion strains, locus YKL160W, strain elf1, hits give low values", "result": 0.993}, {"measurement": "normalized growth", "setting": "S. cerevisiae deletion strains, locus YKL190W, strain CNB1, hits give low values", "result": 0.989}, {"measurement": "normalized growth", "setting": "S. cerevisiae deletion strains, locus YKR001C, strain vps1, hits give low values", "result": 0.965}, {"measurement": "normalized growth", "setting": "S. cerevisiae deletion strains, locus YKR026C, strain gcn3, hits give low values", "result": 1.01}, {"measurement": "normalized growth", "setting": "S. cerevisiae deletion strains, locus YKR091W, strain srl3, hits give low values", "result": 1.01}, {"measurement": "normalized growth", "setting": "S. cerevisiae deletion strains, locus YLL001W, strain dnm1, hits give low values", "result": 1}, {"measurement": "normalized growth", "setting": "S. cerevisiae deletion strains, locus YLL026W, hits give low values", "result": 1.01}, {"measurement": "normalized growth", "setting": "S. cerevisiae deletion strains, locus YLL041C, strain sdh2, hits give low values", "result": 1.01}, {"measurement": "normalized growth", "setting": "S. cerevisiae deletion strains, locus YLR027C, strain aat2, hits give low values", "result": 0.97}, {"measurement": "normalized growth", "setting": "S. cerevisiae deletion strains, locus YLR039C, strain RIC1, hits give low values", "result": 1}, {"measurement": "normalized growth", "setting": "S. cerevisiae deletion strains, locus YLR058C, strain SHM2, hits give low values", "result": 0.986}, {"measurement": "normalized growth", "setting": "S. cerevisiae deletion strains, locus YLR102C, strain apc9, hits give low values", "result": 0.981}, {"measurement": "normalized growth", "setting": "S. cerevisiae deletion strains, locus YLR113W, strain HOG1, hits give low values", "result": 0.938}, {"measurement": "normalized growth", "setting": "S. cerevisiae deletion strains, locus YLR221C, strain rsa3, hits give low values", "result": 0.971}, {"measurement": "normalized growth", "setting": "S. cerevisiae deletion strains, locus YLR258W, strain gsy2, hits give low values", "result": 0.988}, {"measurement": "normalized growth", "setting": "S. cerevisiae deletion strains, locus YLR262C, strain YPT6 (second series), hits give low values", "result": 0.933}, {"measurement": "normalized growth", "setting": "S. cerevisiae deletion strains, locus YLR262C, strain YPT6, hits give low values", "result": 1.01}, {"measurement": "normalized growth", "setting": "S. cerevisiae deletion strains, locus YLR268W, strain sec22, hits give low values", "result": 0.985}, {"measurement": "normalized growth", "setting": "S. cerevisiae deletion strains, locus YLR320W, strain mms22, hits give low values", "result": 0.965}, {"measurement": "normalized growth", "setting": "S. cerevisiae deletion strains, locus YLR330W, strain CHS5, hits give low values", "result": 0.998}, {"measurement": "normalized growth", "setting": "S. cerevisiae deletion strains, locus YLR342W, strain FKS1 (second series), hits give low values", "result": 0.948}, {"measurement": "normalized growth", "setting": "S. cerevisiae deletion strains, locus YLR342W, strain FKS1, hits give low values", "result": 1.01}, {"measurement": "normalized growth", "setting": "S. cerevisiae deletion strains, locus YLR357W, strain rsc2, hits give low values", "result": 1}, {"measurement": "normalized growth", "setting": "S. cerevisiae deletion strains, locus YLR370C, strain arc18, hits give low values", "result": 0.999}, {"measurement": "normalized growth", "setting": "S. cerevisiae deletion strains, locus YLR371W, strain rom2, hits give low values", "result": 0.973}, {"measurement": "normalized growth", "setting": "S. cerevisiae deletion strains, locus YLR384C, strain iki3, hits give low values", "result": 1.01}, {"measurement": "normalized growth", "setting": "S. cerevisiae deletion strains, locus YLR418C, strain cdc73, hits give low values", "result": 0.977}, {"measurement": "normalized growth", "setting": "S. cerevisiae deletion strains, locus YML016C, strain PPZ1, hits give low values", "result": 0.992}, {"measurement": "normalized growth", "setting": "S. cerevisiae deletion strains, locus YML032C, strain rad52, hits give low values", "result": 0.968}, {"measurement": "normalized growth", "setting": "S. cerevisiae deletion strains, locus YML120C, strain ndi1, hits give low values", "result": 1}, {"measurement": "normalized growth", "setting": "S. cerevisiae deletion strains, locus YML124C, strain tub3, hits give low values", "result": 0.978}, {"measurement": "normalized growth", "setting": "S. cerevisiae deletion strains, locus YMR058W, strain fet3, hits give low values", "result": 0.998}, {"measurement": "normalized growth", "setting": "S. cerevisiae deletion strains, locus YMR078C, strain ctf18, hits give low values", "result": 0.959}, {"measurement": "normalized growth", "setting": "S. cerevisiae deletion strains, locus YMR125W, strain sto1, hits give low values", "result": 1.01}, {"measurement": "normalized growth", "setting": "S. cerevisiae deletion strains, locus YMR129W, hits give low values", "result": 1.01}, {"measurement": "normalized growth", "setting": "S. cerevisiae deletion strains, locus YMR205C, strain PFK2, hits give low values", "result": 0.947}, {"measurement": "normalized growth", "setting": "S. cerevisiae deletion strains, locus YMR223W, strain ubp8, hits give low values", "result": 0.95}, {"measurement": "normalized growth", "setting": "S. cerevisiae deletion strains, locus YMR231W, strain pep5, hits give low values", "result": 0.987}, {"measurement": "normalized growth", "setting": "S. cerevisiae deletion strains, locus YMR263W, strain SAP30, hits give low values", "result": 0.999}, {"measurement": "normalized growth", "setting": "S. cerevisiae deletion strains, locus YMR307W, strain GAS1, hits give low values", "result": 1.06}, {"measurement": "normalized growth", "setting": "S. cerevisiae deletion strains, locus YNL067W, strain RPL9B, hits give low values", "result": 1}, {"measurement": "normalized growth", "setting": "S. cerevisiae deletion strains, locus YNL071W, strain lat1, hits give low values", "result": 1.02}, {"measurement": "normalized growth", "setting": "S. cerevisiae deletion strains, locus YNL128W, strain TEP1, hits give low values", "result": 0.987}, {"measurement": "normalized growth", "setting": "S. cerevisiae deletion strains, locus YNL153C, strain GIM3, hits give low values", "result": 0.989}, {"measurement": "normalized growth", "setting": "S. cerevisiae deletion strains, locus YNL183C, strain NPR1, hits give low values", "result": 0.962}, {"measurement": "normalized growth", "setting": "S. cerevisiae deletion strains, locus YNL209W, strain ssb2, hits give low values", "result": 0.997}, {"measurement": "normalized growth", "setting": "S. cerevisiae deletion strains, locus YNL233W, strain BNI4, hits give low values", "result": 0.978}, {"measurement": "normalized growth", "setting": "S. cerevisiae deletion strains, locus YNL248C, strain rpa49, hits give low values", "result": 0.996}, {"measurement": "normalized growth", "setting": "S. cerevisiae deletion strains, locus YNL250W, strain rad50, hits give low values", "result": 0.99}, {"measurement": "normalized growth", "setting": "S. cerevisiae deletion strains, locus YNL271C, strain bni1, hits give low values", "result": 0.984}, {"measurement": "normalized growth", "setting": "S. cerevisiae deletion strains, locus YNL298W, strain CLA4, hits give low values", "result": 0.977}, {"measurement": "normalized growth", "setting": "S. cerevisiae deletion strains, locus YNL307C, strain MCK1, hits give low values", "result": "0.885 (active)"}, {"measurement": "normalized growth", "setting": "S. cerevisiae deletion strains, locus YNL322C, strain KRE1 (second series), hits give low values", "result": 0.982}, {"measurement": "normalized growth", "setting": "S. cerevisiae deletion strains, locus YNL322C, strain KRE1, hits give low values", "result": 1}, {"measurement": "normalized growth", "setting": "S. cerevisiae deletion strains, locus YNR049C, strain mso1, hits give low values", "result": 1}, {"measurement": "normalized growth", "setting": "S. cerevisiae deletion strains, locus YNR052C, strain pop2, hits give low values", "result": 0.964}, {"measurement": "normalized growth", "setting": "S. cerevisiae deletion strains, locus YOL006C, strain TOP1, hits give low values", "result": 0.97}, {"measurement": "normalized growth", "setting": "S. cerevisiae deletion strains, locus YOL012C, strain htz1", "result": 0.908}, {"measurement": "normalized growth", "setting": "S. cerevisiae deletion strains, locus YOL147C, strain pex11, hits give low values", "result": 0.989}, {"measurement": "normalized growth", "setting": "S. cerevisiae deletion strains, locus YOR001W, strain rrp6, hits give low values", "result": 1.01}, {"measurement": "normalized growth", "setting": "S. cerevisiae deletion strains, locus YOR061W, strain CKA2, hits give low values", "result": 0.993}, {"measurement": "normalized growth", "setting": "S. cerevisiae deletion strains, locus YOR069W, strain VPS5, hits give low values", "result": 0.982}, {"measurement": "normalized growth", "setting": "S. cerevisiae deletion strains, locus YOR070C, strain gyp1, hits give low values", "result": 1.01}, {"measurement": "normalized growth", "setting": "S. cerevisiae deletion strains, locus YOR080W, strain dia2, hits give low values", "result": 0.995}, {"measurement": "normalized growth", "setting": "S. cerevisiae deletion strains, locus YOR083W, strain WHI5, hits give low values", "result": 0.974}, {"measurement": "normalized growth", "setting": "S. cerevisiae deletion strains, locus YOR106W, strain vam3, hits give low values", "result": 0.942}, {"measurement": "normalized growth", "setting": "S. cerevisiae deletion strains, locus YOR136W, strain idh2, hits give low values", "result": 0.963}, {"measurement": "normalized growth", "setting": "S. cerevisiae deletion strains, locus YOR144C, strain elg1, hits give low values", "result": 0.977}, {"measurement": "normalized growth", "setting": "S. cerevisiae deletion strains, locus YOR184W, strain ser1, hits give low values", "result": 0.886}, {"measurement": "normalized growth", "setting": "S. cerevisiae deletion strains, locus YOR231W, strain MKK1, hits give low values", "result": 1.02}, {"measurement": "normalized growth", "setting": "S. cerevisiae deletion strains, locus YOR265W, strain rbl2, hits give low values", "result": 1.01}, {"measurement": "normalized growth", "setting": "S. cerevisiae deletion strains, locus YOR270C, strain vph1, hits give low values", "result": 0.82}, {"measurement": "normalized growth", "setting": "S. cerevisiae deletion strains, locus YOR290C, strain snf2, hits give low values", "result": 0.939}, {"measurement": "normalized growth", "setting": "S. cerevisiae deletion strains, locus YOR316C, strain cot1, hits give low values", "result": 0.985}, {"measurement": "normalized growth", "setting": "S. cerevisiae deletion strains, locus YPL051W, strain arl3, hits give low values", "result": 0.996}, {"measurement": "normalized growth", "setting": "S. cerevisiae deletion strains, locus YPL055C, strain LGE1, hits give low values", "result": 1}, {"measurement": "normalized growth", "setting": "S. cerevisiae deletion strains, locus YPL078C, strain atp4, hits give low values", "result": 1}, {"measurement": "normalized growth", "setting": "S. cerevisiae deletion strains, locus YPL106C, strain sse1, hits give low values", "result": 0.963}, {"measurement": "normalized growth", "setting": "S. cerevisiae deletion strains, locus YPL240C, strain hsp82, hits give low values", "result": 0.999}, {"measurement": "normalized growth", "setting": "S. cerevisiae deletion strains, locus YPL241C, strain CIN2, hits give low values", "result": 0.993}, {"measurement": "normalized growth", "setting": "S. cerevisiae deletion strains, locus YPL256C, strain CLN2, hits give low values", "result": 1.02}, {"measurement": "normalized growth", "setting": "S. cerevisiae deletion strains, locus YPR119W, strain clb2, hits give low values", "result": 0.987}, {"measurement": "normalized growth", "setting": "S. cerevisiae deletion strains, locus YPR141C, strain kar3, hits give low values", "result": 0.982}, {"measurement": "normalized growth", "setting": "S. cerevisiae deletion strains, locus YPR163C, strain tif3, hits give low values", "result": 0.981}, {"measurement": "normalized growth", "setting": "S. cerevisiae deletion strains, locus YPR167C, strain met16, hits give low values", "result": 0.976}, {"measurement": "normalized growth", "setting": "S. cerevisiae deletion strains, strain wtn01, hits give low values", "result": 0.97}, {"measurement": "normalized growth", "setting": "S. cerevisiae strains, strain wild type, hits give low values", "result": 1}]}
